Pin1 inhibitor – human Pin1 inhibition | Potency, µM (titrated, usually from 115 µM), without a hit: at the highest dose activity, negative = inhibition, actives largely listed as inhibitors | Pin1 FP peptide displacement, HiFluor488, 10 min | 390,000 tested, 0.009% active; active = well fitted inhibition curve with a large enough effect in the polarisation, with a control signal flat, not every such curve was filed as active; inconclusive = small, poorly fitted or top-dose-only effect, or effect the other way, or a change in a side signal; inactive = no such curve, though single readings can be large or run the other way; the % refers to the polarisation; note: potency is the fitted concentration of half-maximal effect; % is set by controls: 0 for no effect and ±100 for the full control effect
Target sequence (Q13526 whole entry, looked up): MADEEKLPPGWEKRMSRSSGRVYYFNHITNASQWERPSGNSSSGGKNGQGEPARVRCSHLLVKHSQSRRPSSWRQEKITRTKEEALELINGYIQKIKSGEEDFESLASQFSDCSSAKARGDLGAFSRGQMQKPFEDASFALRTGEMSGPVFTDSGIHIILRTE
PKM2 activator – increases activity of human pyruvate kinase M2; P14618; purified PKM2, Kinase-Glo ATP luminescence, activation; response scale: 0% is enzyme alone, no compound; Potency, µM (highest dose often 57.5 µM), for the others: top-dose activation, most hits filed as activators; 260,000 tested, 0.34% active; AID 1631; note: potency is the fitted concentration of half-maximal effect; % is set by controls: 0 for no effect and ±100 for the full control effect; nearly all actives have a fitted effect of over 55% in size
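Purified hPK-M2 (>95% pure) converted ADP (0.1 mM final) to ATP with 0.5 mM PEP in 50 mM imidazole pH7.2, KCl, MgCl2, Tween 20, BSA; 1 h at room temperature. ATP detected by Kinase-Glo luminescence.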
ClpP mod – qHTS Assay for Activators of ClpP; AID 651965, 2013; 340,000 tested, 1.9% active; purified B. subtilis ClpP, FRET peptide cleavage, 20 min; ATP-dependent Clp protease proteolytic subunit (Bacillus subtilis (strain 168)), P80244; Potency, µM (top dose mostly 57.5 µM), without a hit: at the highest dose activity change, negative = active; active = well fitted falling curve with a large enough effect; inconclusive = small, poorly fitted or top-dose-only effect; inactive = no such curve, though single readings can be large or run the other way; note: potency is the fitted concentration of half-maximal effect; the source files actives as falling curves though it sought activators and does not explain the sign; nearly all actives have a fitted effect of over 65% in size
Target sequence (P80244 whole entry, looked up): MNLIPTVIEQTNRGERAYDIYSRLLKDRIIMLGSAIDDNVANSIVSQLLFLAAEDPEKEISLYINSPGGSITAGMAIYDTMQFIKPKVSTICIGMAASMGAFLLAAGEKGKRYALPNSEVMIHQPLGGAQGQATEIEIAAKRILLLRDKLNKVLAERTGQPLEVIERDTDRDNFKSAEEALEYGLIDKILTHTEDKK
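Buffer: 100 mM Tris/HCl pH8, 100 mM KCl, 0.05% low protease BSA, 2.5% glycerol, 0.01% Tween-20. ClpP 10 microg/mL final; 20 min RT; delta FRET normalized to ADEP and DMSO controls.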
IL-2 act – IL-2 activation; 360,000 tested, 0.065% active; activation, % (series mostly up to about 46 µM); IL-2 activation reporter assay, cell-based qHTS; stimulated with anti-CD3/CD4/CD28 beads; in transgenic mouse T cells; in the data active = activation above about 50%; inconclusive = mostly about 30% to 49%; note: 0% is about no effect
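Readout: EGFP and DsRed signals by fluorescent plate cytometry. Unstimulated transgenic mouse T cells received compound 60 min before antibody-bead stimulation, then incubated 18 h at 37 degrees C.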
USP2a inh – USP2a (human) protease inhibition | O75604 | USP2 core, Ub-CHOP2 coupled fluorogenic reporter, 485/531 | Potency, µM (titrated, usually from 38.3 µM), for inactives: at the top dose activity change, negative = inhibition, usual class: inhibitors | 330,000 tested, 0.01% active | AID 463254;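 note: potency is the fitted concentration of half-maximal effect; plate controls were DMSO wells for no effect and full inhibition by NEM control for full effect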
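USP2 core (10nM final) preincubated 30min RT with compound in 20mM Tris-HCl pH 8.0, 2mM CaCl2, 2mM beta-mercaptoethanol, 0.05% CHAPS; 25nM Ub-CHOP2 plus 25nM reporter substrate added, fluorescence (Ex485/Em531) read after 60min.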
Integrin act MD – activators of alpha7 integrin expression for muscular dystrophy; 350,000 tested, 0.064% active; Potency, µM (doses to about 38.3 µM), for inactives: top-dose activation, usual class: activators; AID 624291; alpha7betagal myoblasts, beta-gal FDG fluorescence, 48 h;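 note: potency is the fitted concentration of half-maximal effect; 100% = response of the positive control SU9516; nearly all actives have a fitted effect of over 60% in size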
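Alpha7betagal+/- myoblasts (passage 13) were plated 16-24 hr, then exposed to compounds (1:260 dilution of DMSO stock) for 48 hours at 37C. After MPER lysis, β-galactosidase reporter activity was read as FDG fluorescence (ex 480/em 540) after 30 minutes.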
An asterisk follows results filed as active; ? = inconclusive; / = not tested or not shown; [ ] = another dose, or the depositor's remark. Sampled rows, rich in hits. Any-hit rate of the full collection: about 1.9%. Unless noted, calls come from the whole dose curve; as a rule, active = well fitted curve in the direction sought with a large enough effect; inconclusive = small, poorly fitted or top-dose-only effect, or another doubt; inactive = no such curve, though single readings can be large; an effect the other way counts as inactive or inconclusive.

SMILES	Pin1 inhibitor	PKM2 activator	ClpP mod	IL-2 act	USP2a inh	Integrin act MD
Cc1ccc(C)c(N2CCN(C(=O)Cn3c(-c4cccs4)cc4ccccc43)CC2)c1	19%	/	16µM*	/	/	/
COC(=O)C1=C(C(=O)OC)[C@@H]2Nc3ccccc3[C@@]23C[C@@H](C(=O)OC)N(S(=O)(=O)c2ccc(OC)cc2)C3=N1	/	-4%[11.5 µM]	/	/	/	/
Cc1c([N+](=O)[O-])cnc2ccccc12	/	/	-15%	/	/	/
Cc1ccccc1CNC(=O)c1ccccc1N	-6%	-1%	10µM*	1	3%	4%
COc1ccc(-c2nc(CCNC(=O)Cc3ccc(F)cc3)cs2)cc1	0%	/	22µM*	/	/	/
Cc1cccc(Oc2sc(C(=O)c3ccccc3)c(N)c2C#N)c1	8%	3%	14µM*	-1	-4%	-1%
CCCCN(Cc1cc2cc(OC)ccc2[nH]c1=O)C(=O)COc1ccccc1	-9%	/	-8%	-3	/	16%
Cc1cccc(N2C(=O)CS(=O)(=O)C23C(=O)N(Cc2c(F)cccc2Cl)c2ccccc23)c1 (stereo unspecified)	21%	/	1%	/	/	/
CN(C)c1ccc(/C=C/c2ccnc3c([N+](=O)[O-])cccc23)cc1	/	/	3%	/	/	/
COc1ccc(S(=O)(=O)N2CCN(C(=O)Cc3cccs3)CC2)cc1	0%	?	1%	0	1%	38%
O=S(=O)(c1ccc(C(F)(F)F)cc1)N1CCN(S(=O)(=O)c2ccc3c(c2)OCCO3)CC1	-4%	/	/	/	/	/
CC(C)NC(=O)COC(=O)CNC(=O)C1CCCCC1	-1%	/	-3%	/	/	/
O=[N+]([O-])c1ccc(S(=O)(=O)N2CCN(c3nc(-c4cccs4)nc4ccccc34)CC2)cc1	-1%	/	-2%	/	/	/
Nc1c(Cl)cc(Cl)cc1C(=O)OCC(=O)N1CCOCC1	4%	-3%	4%	3	7%	2%
COc1ccc(NC(=O)COc2ccccc2C(=O)Nc2ccccc2)cc1	/	/	-1%	/	/	/
COc1ccc(/C=N/N=C2/NC(=O)C(CC(=O)NC(C)C)S2)cc1 (stereo unspecified)	2%	4%	14µM*	-1	2%	15%
COc1ccc(-c2nc3cc(NC(=O)Cc4ccc(Cl)cc4)ccc3o2)cc1OC	16%	/	5%	/	/	/
CCc1ccc(S(=O)(=O)c2cn(C)c3cc(N4CCN(CC)CC4)c(F)cc3c2=O)cc1	-1%	/	11µM*	/	/	/
COc1ccc2c(c1OC)C(=O)OC2Nc1nc(-c2ccc(-c3ccccc3)cc2)cs1 (stereo unspecified)	-4%	-13%	16µM*	3	-5%	10%
CCc1nnc(NS(=O)(=O)c2ccc(NC(=O)OC)cc2)s1	0%	28µM*	2%	-3	6%	4%
COc1ccc2[nH]c3c(NCCN(C(C)C)C(C)C)ncnc3c2c1	-6%	2%	18µM*	0	-1%	-56%
COc1cccc(Cn2cccc(NC(=O)Nc3cccc(C#N)c3)c2=O)c1	7%	-9%	28µM*	-1	-6%	-16%
CCS(=O)(=O)Nc1cccc(C2=NN(C(C)=O)C(c3cccs3)C2)c1 (stereo unspecified)	3%	14µM*	/	1	1%	-30%
CN1CCN(S(=O)(=O)c2ccc3c(c2)OCCO3)CC1	-2%	11%	1%	3	2%	-8%
CCS(=O)(=O)N1CCN(S(=O)(=O)c2ccc3c(c2)OCCO3)CC1	1%	3.5µM*	/	0	0%	0%
SMILES	Pin1 inhibitor	PKM2 activator	ClpP mod	IL-2 act	USP2a inh	Integrin act MD
N#CC1=C(N)Oc2c(ccc3cccnc23)C1c1cccnc1 (stereo unspecified)	0%	0%	25µM*	-3	-1%	-40%
CC(C)S(=O)(=O)N1CCN(c2nc(-c3cccs3)nc3ccccc23)CC1	6%	/	?	/	/	/
CCC[C@H]1COCCS(=O)(=O)N1Cc1cccc(F)c1	/	/	0%	/	/	/
O=C1C(Cl)=C(N2CCC(C(=O)O)CC2)C(=O)c2ccccc21	-10%	8%	1%	-3	2%	?
Cc1ccccc1Cn1ccc(NC(=O)c2nn(C)cc2[N+](=O)[O-])n1	-2%	-6%	28µM*	-1	0%	-47%
Cc1ccc(-c2cc(C(=O)NCCc3ccccc3)c3c(-c4ccc(C)cc4)[nH]nc3n2)cc1	5%	/	4%	/	/	/
